Compound activity: PubChem BioAssay, National Center for Advancing Translational Sciences (NCATS)
Pf growth 48h: Primary qHTS for delayed death inhibitors of the malarial parasite plastid, 48 hour incubation | P. falciparum luciferase growth in erythrocytes, 48 h | Potency, µM (highest dose often 28.7 µM), actives largely listed as inhibitors | 310,000 compounds, 5.9% hits | AID 504832, 2011
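Here the parasites carry a stable luciferase gene and grow inside erythrocytes in Albumax-based RPMI medium with compound for one erythrocytic cycle. Activity is scored as loss of luminescent signal.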
Shiga toxin inh: A qHTS for Small Molecule Inhibitors of Shiga Toxin; inhibition, % at 38.7 µM; Vero cells, Shiga toxin protein synthesis inhibition reporter; 290,000 compounds, 9.2% hits; in the data active = inhibition mostly above about 28%, no sharp cut-off; inactive = mostly below about 43%
Cycloheximide cs: Cycloheximide Counterscreen for Small Molecule Inhibitors of Shiga Toxin; cell reporter, cycloheximide protein synthesis inhibition counterscreen; max response, %; 300,000 compounds, 12% hits; in the data active = max response mostly above about 13%, no sharp cut-off; inactive = mostly below about 14%; note: read at 38.3 µM for the half of the compounds with a filed dose
Pf growth 96h: Primary qHTS for delayed death inhibitors of the malarial parasite plastid, 96 hour incubation; P. falciparum luciferase reporter growth, 96 h; Potency, µM (highest dose often 28.7 µM), usual class: inhibitors; 320,000 compounds, 6.9% hits; AID 504834, 2011
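P. falciparum expressing integrated firefly luciferase grown in erythrocytes (2% hematocrit, 0.05% parasitemia final) with compounds for 96 hours at 37 C, 5% CO2. Growth inhibition read as loss of luminescence after adding luciferase detection reagent.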
Of the large screens only hits and unclear results are named; the others gave an inactive call. Most compounds without a hit are left out; they make up all but 21% or so of the library. Unless noted, calls come from the whole dose curve; as a rule, active = well fitted inhibition curve with a large enough effect; inconclusive = small, poorly fitted or top-dose-only effect, or another doubt; inactive = no such curve, though single readings can be large or run the other way.

O=C(NC1=NCCCCC1)c1cccc2ccccc12	none
CSc1ccccc1-c1nnc(-c2ccc(Cl)cc2Cl)o1	none
COc1ccc(CNC(=O)Cc2ccc(NC(=O)C3=C(C)OCCS3)cc2)cc1	Shiga toxin inh 56.3, Cycloheximide cs 19.4, Pf growth 96h inconclusive
COc1ccc(SCC(Cc2ccccc2)N2CCN(C)CCC2=O)cc1 (stereo not given)	none (no result: Pf growth 48h, Pf growth 96h)
CSc1nnc(-c2cccn(Cc3ccccc3)c2=O)o1	Pf growth 96h inconclusive
C#CCN(CC=C)C(=O)c1ccc(OC2CCN(S(=O)(=O)N(C)C)CC2)cc1	Shiga toxin inh 62, Cycloheximide cs 37, Pf growth 96h inconclusive
CCOCN(C(=O)Cn1cnc2ccccc21)c1c(C)cccc1CC	Pf growth 48h inconclusive
O=C(NCCc1ccccc1)c1ccc2nc(-c3ccco3)c(-c3ccco3)nc2c1	none (no result: Pf growth 48h)
COc1ccc(Cl)cc1S(=O)(=O)N1CCC(C(=O)NCCC2=CCCCC2)CC1	none
O=C(Cc1c(F)cccc1Cl)Nc1nccs1	Pf growth 96h 14.7µM
CCn1c(=O)n(CC)c2cc(N3CCCC3)c(NC(=O)c3ccccc3C)cc21	Pf growth 48h inconclusive, Pf growth 96h 9.28µM
COc1ccc(Nc2nnc(SCC(=O)Nc3ccc4[nH]c(=O)[nH]c4c3)s2)cc1	none
CC(C)=CCC[C@](C)(O[C@@H]1O[C@H](CO)[C@@H](O)[C@H](O)[C@H]1O)[C@H]1CC[C@]2(C)[C@@H]1[C@H](O)C[C@@H]1[C@@]3(C)CC[C@H](O[C@@H]4O[C@H](CO)[C@@H](O)[C@H](O)[C@H]4O[C@@H]4O[C@H](CO)[C@@H](O)[C@H](O)[C@H]4O)C(C)(C)[C@@H]3[C@@H](O)C[C@]12C	none (no result: Pf growth 48h, Pf growth 96h)
Cc1ccc2c(CN3CC=C(c4ccccc4)CC3)cc(=O)oc2c1C	Pf growth 48h 5.2µM, Pf growth 96h 3.3µM
CCOC(=O)Cc1nc(-c2ccc(Cl)cc2)n[nH]1	Cycloheximide cs 25.8
CCc1nnc(NC(=O)C2Cc3ccccc3C(=O)O2)s1 (stereo not given)	Pf growth 96h inconclusive (no result: Pf growth 48h)
CN1/C(=C\C(=O)Nc2cccnc2)c2ccccc2CC1(C)C	Pf growth 48h inconclusive, Pf growth 96h 5.9µM
Cc1nnc(SCC(=O)Nc2sc3c(c2C(N)=O)CCC(C)C3)[nH]c1=O (stereo not given)	none (no result: Shiga toxin inh, Cycloheximide cs)
Cc1ccc(NC(=O)Nc2ccccc2C(N)=O)cc1	Shiga toxin inh 63, Cycloheximide cs 29
c1ccc(CCNCC2COc3ccccc3O2)cc1 (stereo not given)	Shiga toxin inh 28, Cycloheximide cs 19 (no result: Pf growth 48h)
COc1ccc(Oc2cnn(-c3ccccc3)c(=O)c2Br)cc1	none
Cc1ccc(-c2csc(NC(=O)c3ccccc3Cl)c2C(=O)O)cc1	Shiga toxin inh 40, Cycloheximide cs 23
COc1cccc2c(Nc3ccccc3C)cc(C)nc12	Pf growth 48h inconclusive
COc1cccc(N2CCN(C(=O)C3CCCN(c4ncnc5c4nc4n5CCCCC4)C3)CC2)c1 (stereo not given)	Pf growth 48h inconclusive, Pf growth 96h 10µM
COc1ccc(/C=C/C(=O)OCC(=O)c2c(C)[nH]c3ccccc23)cc1OC	Pf growth 48h inconclusive, Pf growth 96h inconclusive
Nc1cc(N)nc(SCCc2ccccc2)n1	Cycloheximide cs 16.5
CCOCN(C(=O)Cn1c(CO)nc2ccccc21)c1c(C)cccc1CC	Pf growth 96h 10µM
Cc1nc2ccc(C(=O)N/N=C/c3cc([N+](=O)[O-])ccc3O)cc2[nH]1	none
CC(=O)NCCOC(=O)Nc1cccnc1	Pf growth 48h 1.9µM
O=C(COC(=O)C1CCCCC1)Nc1cccc(Br)c1	Pf growth 96h inconclusive (no result: Shiga toxin inh, Cycloheximide cs)
CC1=C(C(=O)Nc2ccccn2)C(c2ccc3c(c2)OCO3)C2=C(CC(C)(C)CC2=O)N1 (stereo not given)	Cycloheximide cs 15.7
CC(=O)Nc1ccc(S(=O)(=O)NCC(=O)OCC(=O)N2CCCCCC2)cc1	none (no result: Shiga toxin inh, Cycloheximide cs)
CS(=O)(=O)Nc1ccc(-c2ccc(/C=C3\SC(N)=NC3=O)o2)cc1	Pf growth 96h 3.3µM
CCOc1cc(C=C(C(=O)OC)C(=O)OC)ccc1OCc1ccc([N+](=O)[O-])cc1	Pf growth 48h inconclusive
CCOC(=O)Nc1ccc(C(N)=O)cc1	none
Cc1cc(NC(=O)c2ccc3nc(-c4ccccc4)c(-c4ccccc4)nc3c2)no1	Pf growth 48h 5.2µM, Pf growth 96h 4.7µM
C/C(=C\C(=O)Nc1cc(C)on1)c1ccccc1	Pf growth 48h inconclusive, Shiga toxin inh 57, Cycloheximide cs 37
O=C(CCNS(=O)(=O)c1ccccc1)NNC(=O)C1COc2ccccc2O1 (stereo not given)	none (no result: Shiga toxin inh, Cycloheximide cs)
O=c1c2cc(Br)ccc2[nH]c(=S)n1Cc1ccccc1	Pf growth 48h inconclusive
COc1ccc(OCC(=O)N(Cc2ccco2)C2CCS(=O)(=O)C2)cc1 (stereo not given)	none
CCN(CC)CCn1c2c(c(SCC(=O)Nc3ccc(C)c(F)c3)nc1=O)CCC2	none (no result: Shiga toxin inh, Cycloheximide cs)
Brc1ccccc1OCCCOc1cccc2cccnc12	Cycloheximide cs 33.3, Pf growth 96h inconclusive (no result: Shiga toxin inh)
CN(N=Nc1cccc([N+](=O)[O-])c1)c1cccc([N+](=O)[O-])c1	Shiga toxin inh 109, Cycloheximide cs 33
Nc1c(C(=O)OCC2CCCO2)c2nc3ccccc3nc2n1-c1ccc2c(c1)OCCO2 (stereo not given)	Pf growth 48h inconclusive, Shiga toxin inh 60.2, Cycloheximide cs 34.9 (no result: Pf growth 96h)
CCOC(=O)N1CCC(=NNC(=O)c2ccc(O)cc2)CC1	Pf growth 96h inconclusive
O=C(CN1CCC(NC(=O)C2CC2)CC1)Nc1cccc(F)c1	none
CC#CC[N+](C)(C)CCCCCCCCCCCC	Pf growth 48h 2.9µM, Pf growth 96h 0.59µM
COc1cc(NC(=O)COC(=O)c2cnccn2)c(C)cc1[N+](=O)[O-]	none
CC(C)(C)P(=O)(c1ccncc1)N1CCCC1 (stereo not given)	Pf growth 48h inconclusive, Pf growth 96h 0.738µM
NS(=O)(=O)c1cccc(NC(=O)CSc2nnc(-c3ccccc3F)n2C2CC2)c1	none
Oc1ccccc1NCC(O)Cn1ccc2ccccc21 (stereo not given)	Pf growth 48h inconclusive
Cc1ccc(NC(=O)CSc2n[nH]c(=O)n2C2CC2)cc1S(=O)(=O)N1CCOCC1	none
O=C(Cn1nc2ccccc2n1)N/N=C/c1cc([N+](=O)[O-])ccc1O	Pf growth 48h 4.65µM, Pf growth 96h inconclusive
O=C(Cn1cncn1)N/N=C/c1cc([N+](=O)[O-])ccc1O	Pf growth 48h inconclusive, Pf growth 96h inconclusive
O=C(CSc1nc(-c2ccc(F)cc2)cc(C(F)(F)F)n1)NCc1ccco1	Pf growth 96h 2.1µM
O=C1CCSc2ccc(Cl)cc2N1Cc1ccc(Cl)cc1	Pf growth 48h inconclusive, Pf growth 96h 14.7µM
O=[N+]([O-])c1ccc(COc2ccccc2/C=N/O)cc1	Shiga toxin inh 89.5, Cycloheximide cs 44.9
O=C(NCC1CCCO1)c1ccc(Oc2ccc([N+](=O)[O-])cc2)cc1 (stereo not given)	Pf growth 96h 1.5µM
CNC(=O)c1ccccc1Nc1ccc(SC(F)F)cc1	Shiga toxin inh 24, Cycloheximide cs 23, Pf growth 96h inconclusive
Cc1cc(C(=O)CSc2n[nH]c(-c3ccccc3F)n2)c(C)n1Cc1cccs1	Cycloheximide cs 17 (no result: Pf growth 96h)
